Screening data (PubChem)
An excerpt weighted towards active compounds, which were near 2.8% of everything screened.
POLH inh = qHTS for Inhibitors of Polymerase Eta; 390,000 compounds, 1.2% hits; DNA polymerase eta (Homo sapiens), Q9Y253; Potency, µM (top dose mostly 114 µM), actives largely listed as inhibitors; recombinant Pol eta, fluorescent DNA replication assay
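Pol eta at 10 nM preincubated with compounds 15 min at room temperature; reaction started with fluorescent substrate (50 nM final) and read kinetically at 0 and 10 min.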
PI5P4Ka inh = qHTS for Inhibitors of phosphatidylinositol 5-phosphate 4-kinase (PI5P4K); PI5P4Kalpha enzyme, ADP-Glo luminescence, 60 min; active compounds read low; max response, %; 330,000 compounds, 1.2% hits; active = max response of -50% or lower; inconclusive = between -30% and -50%; inactive = -30% or higher; also: value at the top dose of about 77 µM
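ADP-Glo luminescence end-point read after a 60 min room-temperature kinase reaction of PI5P4Kalpha plus substrate, initiated with ATP at 5 microM final. Buffer: 0.038 M HEPES pH 7.4, EGTA, 0.1% CHAPS, 5% DMSO.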
POLB inh = qHTS Assay for Inhibitors of DNA Polymerase Beta; P06746; Pol beta primer extension/strand displacement, fluorescence kinetic; Potency, µM (series often up to 114 µM), actives largely listed as inhibitors; 340,000 compounds, 1.3% hits; AID 485314, 2010
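Human Pol beta at 10 nM; strand-displacement substrate 50 nM final. Compound exposure 15 min at room temperature before start, reaction 10 min at room temperature.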
WRN helicase inh = qHTS for Inhibitors of WRN Helicase | Potency, µM (highest dose often 114 µM), hits mostly inhibitors | 360,000 compounds, 0.46% hits | Bifunctional 3'-5' exonuclease/ATP-dependent helicase WRN (Homo sapiens), Q14191 | WRN helicase unwinding, fluorescent forked duplex, kinetic; also: nearly all actives have a fitted effect of over 55% in size
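WRN at 20 nM final was preincubated with compound for 15 min at room temperature; reaction started with 100 nM forked duplex oligonucleotide carrying fluorophore and quencher plus 2 mM ATP (final). Unwinding followed kinetically by red fluorescence (ex 525/em 598 nm).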
Pol kappa inh = qHTS for Inhibitors of Polymerase Kappa; 400,000 compounds, 0.53% hits; purified Pol kappa, fluorescent DNA synthesis assay, 10 min; DNA polymerase kappa (Homo sapiens), Q9UBT6; Potency, µM (doses to about 107 µM), hits mostly inhibitors
Target sequence (Q9UBT6 whole entry, looked up): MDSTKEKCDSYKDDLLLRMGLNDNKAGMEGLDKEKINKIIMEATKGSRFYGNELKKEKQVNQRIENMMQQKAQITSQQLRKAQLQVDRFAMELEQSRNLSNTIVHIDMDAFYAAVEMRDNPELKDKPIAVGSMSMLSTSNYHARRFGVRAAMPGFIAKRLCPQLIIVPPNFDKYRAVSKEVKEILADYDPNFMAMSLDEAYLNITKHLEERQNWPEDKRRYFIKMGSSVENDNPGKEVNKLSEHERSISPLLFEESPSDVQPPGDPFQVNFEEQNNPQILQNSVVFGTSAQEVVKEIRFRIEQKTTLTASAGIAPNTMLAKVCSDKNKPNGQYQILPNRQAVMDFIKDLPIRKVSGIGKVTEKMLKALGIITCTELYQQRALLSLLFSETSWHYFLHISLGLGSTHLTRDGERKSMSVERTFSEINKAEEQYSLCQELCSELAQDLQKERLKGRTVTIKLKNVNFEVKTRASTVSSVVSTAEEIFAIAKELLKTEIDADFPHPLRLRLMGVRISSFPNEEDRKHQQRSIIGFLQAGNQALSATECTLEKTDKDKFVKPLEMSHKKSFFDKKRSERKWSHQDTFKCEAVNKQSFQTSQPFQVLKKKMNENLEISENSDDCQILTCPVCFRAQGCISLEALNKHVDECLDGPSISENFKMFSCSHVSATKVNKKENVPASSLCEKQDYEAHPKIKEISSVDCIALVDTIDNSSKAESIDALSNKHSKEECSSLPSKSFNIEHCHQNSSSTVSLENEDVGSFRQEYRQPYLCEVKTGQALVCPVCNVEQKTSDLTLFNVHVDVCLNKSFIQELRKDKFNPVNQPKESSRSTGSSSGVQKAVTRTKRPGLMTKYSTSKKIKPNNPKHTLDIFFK
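Inhibition of 10 nM Pol kappa is measured by a fluorescent read-out at 0 and 10 min following addition of 50 nM substrate (final), with a 15-min room-temperature compound preincubation.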
Pol iota inh = qHTS for Inhibitors of Polymerase Iota; Pol iota fluorescent replication assay, 10 min; AID 588590, 2011; Potency, µM (doses to about 115 µM), actives largely listed as inhibitors; 390,000 compounds, 1% hits
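Pol iota at 10 nM preincubated 15 min with compounds at room temperature; reaction started with fluorescent substrate, 50 nM final. Fluorescence read kinetically at 0 and 10 min; buffer-only wells as negative control.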
PGK validate = qHTS for inhibitors of Phosphogylcerate Kinase: Hit Validation Screen. 500 compounds, 79% hits. TbPGK coupled GAPDH assay, Kinase-Glo luminescence. Potency, µM (titrated, usually from 57.5 µM), hits mostly inhibitors. shares compounds with Pol kappa inh; also: nearly all actives have a fitted effect of over 65% in size
Pol iota confirm = qHTS for Inhibitors of Polymerase Iota: Confirmatory Assay for Cherry-picked Compounds | shares compounds with Pol kappa inh | Pol iota primer extension, TAMRA/BHQ fluorescence | Potency, µM, most hits filed as inhibitors | 1,500 compounds, 77% hits | AID 720496, 2013
Hits are given with their value; – = inactive; ? = inconclusive; · = no result given; ! = not active in a repeat; [ ] = dose if it differs, or a comment. Unless noted, calls follow the shape of the dose curve; as a rule, active = well fitted curve in the direction sought with a large enough effect; inconclusive = small, poorly fitted or top-dose-only effect, or another doubt; inactive = no such curve, though single readings can be large; an effect the other way counts as inactive or inconclusive.

SMILES	POLH inh	PI5P4Ka inh	POLB inh	WRN helicase inh	Pol kappa inh	Pol iota inh	PGK validate	others
CCN=C1S/C(=C\c2ccc(N3CCOCC3)cc2C)C(=O)N1CC	–	–	–	–	–	–	·
CC1(C)CC(N=c2cc(-c3ccccc3)oc3ccc(Cl)cc23)CC(C)(C)N1	?	–	3.98µM	–	?	?	·	Pol iota confirm=18.9
O=C1/C(=C\c2c(NCCOCCO)nc3ccccn3c2=O)SC(=S)N1Cc1ccco1	79.4µM	–	17.8µM	22.4µM	?	?	·	Pol iota confirm=?
Oc1ccccc1C=Nc1cccc2ccccc12	–	–	–	–	–	–	·
O=C(NNC(=O)c1ccccc1-c1ccccc1C(=O)O)c1ccccc1	–	–	–	–	–	–	·
COc1cc(/C=C/C(=O)O)cc(S(=O)(=O)NCc2ccco2)c1OC	–	–	–	–	–	–	·
O=C(N/N=C/c1ccc(Cl)c([N+](=O)[O-])c1)c1ccc2c(c1)OCCO2	?	–	·	?	–	–	·	Pol iota confirm=75.2
O=C(O)c1ccc(N/N=C/c2ccc(-c3cc(Cl)ccc3Cl)o2)cc1	79.4µM	–	?	–	–	?	·	Pol iota confirm=?
Cc1ccc(C(=O)O/N=C(\N)c2ccccn2)c(Cl)c1	–	-62.0	–	–	–	–	18.3µM
COc1ccc(C2=CC(=O)C[C@H](c3ccc(OC)cc3)C2)cc1	–	–	·	–	–	–	·
CN1CCN(C(=O)c2ccccc2-c2ccccc2C(=O)O)CC1	–	·	–	–	–	–	·
COc1ccc(-c2ccc(SC)nn2)cc1	–	?	–	–	–	–	9.19µM
Cc1nc2sc(-c3ccccc3)cc2c(=O)n1N	–	?	–	–	–	–	16.3µM
COc1ccc(C2(CNS(=O)(=O)c3ccccc3)CCOCC2)cc1	–	–	–	–	–	–	·
CN(C)c1ccc(N=Nc2nc3ccccc3n2C)cc1	–	-59.3	–	–	–	–	4.61µM
Cc1ccc2nc(-c3ccc(C)c(NC(=O)COc4ccccc4Cl)c3)oc2c1	·	·	·	·	–	–	·
CCNc1nc(ON=C(C)C)nc(N(C)C)n1	–	–	–	–	–	–	·
NS(=O)(=O)c1cc2c(cc1C(F)(F)F)N[C@H](Cc1ccccc1)NS2(=O)=O	·	·	·	·	–[12 µM]	·	·
COc1ccccc1CCNC(=O)C1CCN(c2nnc(C)c3c(C)n(-c4ccc(C)cc4)nc23)CC1	–	–	–	–	–	–	·
CCOc1ccc(OCC(=O)Nc2nccs2)cc1	–	?	–	–	–	–	13µM
COc1ccccc1Oc1ccc2c(c1)C(=O)N(c1ccccc1)C2=O	–	–	–	–	–	–	·
COc1cccc(NC(=O)Cn2cc(C(=O)c3ccc(C)cc3)c(=O)c3cc(OC)ccc32)c1	79.4µM	·	20µM	·	–	?	·	Pol iota confirm=47.4
Cc1occc1C(=O)N/N=C/c1ccc2c(c1)OCO2	–	-54.3	–	–	–	–	16.3µM
O=C(CN1C(=O)/C(=C\c2ccco2)SC1=S)Nc1ccc(O)cc1C(=O)O	8.91µM	-62.0	0.398µM	50.1µM	–	?	25.9µM
COc1cccc(C(=O)O/N=C(\N)c2ccccn2)c1	–	-73.2	–	–	–	–	14.6µM
SMILES	POLH inh	PI5P4Ka inh	POLB inh	WRN helicase inh	Pol kappa inh	Pol iota inh	PGK validate	others
CC(NCc1ccc(S(N)(=O)=O)cc1)C(=O)N1CCc2ccccc21 (stereo unspecified)	–	–	–	–	–	–	·
Cc1c(Cl)cccc1-c1ccc(C(=O)Nc2ccc(F)cc2)o1	–	·	–	·	–	–	·
O=C(COc1ccc(/C=N/NC(=O)c2ccc(O)cc2)cc1)Nc1cccc([N+](=O)[O-])c1	14.1µM	–	10µM	?	?	?	11.6µM	Pol iota confirm=?
COc1cc2nc(N3CCCN(C)CC3)nc(N(C)C)c2cc1OC	·	·	·	·	–	?	·
CCCN(CCC)Cc1cc(=O)oc2cc(C)cc(C)c12	·	–	·	–	·	·	·
COC(=O)CCC(=O)NC(=S)Nc1ccccc1F	–	–	–	–	–	–	·
O=C(/C=C/c1ccc([N+](=O)[O-])cc1)Oc1ccc(/C=N/NC(=O)c2ccncc2)cc1	?	–	–	–[11.6 µM]	22.4µM	79.4µM	·	Pol iota confirm=?
Cc1ccnc(N2C(=O)c3ccccc3C2O)c1 (stereo unspecified)	–	-58.0	–	–	–	–	10.3µM
CN(C)S(=O)(=O)c1cccc(NC(=O)C2CCCN(C(=O)c3ccc(Cl)cc3)C2)c1 (stereo unspecified)	–	–	·	–	·	·	·
COc1cc(NC(=O)C2Cc3ccccc3CN2S(C)(=O)=O)cc(OC)c1 (stereo unspecified)	–	–	–	–	–	–	·
C/C(=N/NC(=O)c1cc(O)c(O)c(O)c1)c1ccc([N+](=O)[O-])cc1	14.1µM	?	1.78µM	?	12.6µM	?	?
Cc1cc(NC(=O)CSc2ncnc3sc4c(c23)CCC(C)C4)no1 (stereo unspecified)	·	·	–	·	·	·	·
CCOc1ccccc1CN1CCN(S(=O)(=O)CC)CC1	–	·	–	–	–	–	·
O=Cc1ccc(-c2ccccc2C(=O)O)o1	–	–	?	–	–	–	·
CN(C)c1ccc(Nc2nc(N)c3ccccc3n2)cc1	–	?	–	–	–	–	13µM
CCc1ccc(C(=O)c2cn(CC(=O)Nc3ccc4c(c3)OCO4)c3cc(OC)c(OC)cc3c2=O)cc1	79.4µM	·	6.31µM	·	–	–	·	Pol iota confirm=42.3
C/C(=N\NC(=O)c1ccccc1NC(=O)c1ccc(Cl)cc1)c1ccncc1	–	?	–	–	–	–	6.51µM
Cn1cc(S(=O)(=O)N2CCCC2)cc1C(=O)Nc1cccc(C(F)(F)F)c1	–	–	–	–	–	–	·
C(#Cc1ccccc1)C[N+]1(CC#Cc2ccccc2)CCCC1	–	–	–	–	–	–	·
CNC(=O)c1c[nH]c2ccc(S(=O)(=O)Nc3ccccc3F)cc2c1=O	?	–	?	–	–	–	·
Cc1ccc(CNC(=O)Cn2ccn(-c3ccc(C)c(C)c3)c(=O)c2=O)cc1	–	·	–	·	–	–	·
CCOc1ccc(N/C=C/C(=O)c2ccccc2)c([N+](=O)[O-])c1	–	–	–	–	–	–	14.6µM
